Source: PubChem
Many of the other results were omitted from the sample, so hits are more common in it than they were.
Pf Dd2 growth = inhibitors of Plasmodium falciparum Dd2 growth | P. falciparum Dd2 growth, SYBR Green, 72 h | Potency, µM (top dose mostly 28.9 µM), without a hit: at the highest dose activity, negative = inhibition, usual class: inhibitors | 4.3% of 120,000 active; active = well fitted inhibition curve with a large enough effect;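 also: plate controls were DMSO vehicle for no effect and reference drug for full effect; nearly all actives have a fitted effect of over 65% in size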
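Infected erythrocytes (Dd2, 0.3% parasitemia, 2.5% hematocrit final) are added to compound in RPMI-1640/Albumax II medium, grown 72 h at 37C in low oxygen, then lysed with saponin/Triton-X containing SYBR Green and read by fluorescence.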
Starred values were filed as active, the others as inactive; i = inactive; [ ] = remark or other dose. Potency is read from the fitted curve at half-maximal effect.

SMILES	Pf Dd2 growth
Cc1ccn2c(Nc3ccc(C(C)C)cc3)c(-c3cccs3)nc2c1	11µM*
COCC1CN(C(=O)NCCc2ccccc2)CC12CCNCC2 (centres undefined)	7%
Cc1cccc(CN2C(=O)c3ccccc3Sc3ccc(C(=O)N4CCCC4)cc32)c1	14µM*
COc1ccccc1N1CCN(C(CNC(=O)C(=O)NCCN(C)C)c2cccnc2)CC1 (centres undefined)	-6%
CC(C)C1c2nccn2CCCN1C(=O)CN1CCCC1=O (centres undefined)	15%
CCc1ccc(S(=O)(=O)c2nnn3c2nc(N2CCC(C(N)=O)CC2)c2cc(Cl)ccc23)cc1	i
Cc1ccc(C(=O)N2CC(C(=O)NC3CCCCC3)C3(CCOCC3)C2)cc1 (centres undefined)	-18%
O=[S+]1([O-])NCC2(CCN(Cc3ccccc3)C2)Nc2ccccc21 (centres undefined)	i
COc1cccc(OCc2nc(C(=O)N3CC4C[C@@H]5CC3C[C@H](C4)C5)co2)c1	10µM*
CN(C)c1ccc(CN2CCC3(CC2)C(=NC2CCCCC2)NC(=O)N3c2cccnc2)cc1	7%
CCCN(Cc1nccn1C)C(=O)c1cccc(C2CCNC2)c1 (centres undefined)	15%
Cc1ccc(OCC(=O)NCC2CCCCC(=O)N2)cc1 (centres undefined)	5%
c1ccc(-c2ccc3ncc(Nc4ccc5c(c4)OCCO5)n3n2)cc1	i
CN(C)c1ccc(C(=O)Nc2ccc(-c3nc4ccccc4o3)cc2)cc1	-25%
CCOC(=O)C[C@@H]1C[C@@H](C(C)C)[C@H](CNS(=O)(=O)c2ccccc2)C=C1C	-5%[44.1 µM]
CCc1ccc(NC(=O)Cn2cccc2-c2nc(-c3ccc(OC)c(F)c3)no2)cc1	2µM*
Cc1noc([C@@H]2CN(Cc3c(C)n[nH]c3C)C[C@H]2CO)n1	34%
COc1ccccc1OCCn1c(COc2cc(C)ccc2C)nc2ccccc21	6.3µM*
Cc1ccc(C(=O)NCCn2cccc2-c2nc(-c3ccc4c(c3)OCO4)no2)cn1	-12%
CCN(CC)C(=O)CCc1c(C)nn(-c2cccc(C)c2)c1Oc1ccccc1	-14%
C#CCNC(=O)C[C@@H]1O[C@H](CNC(=O)c2ccc(C)cc2)[C@@H](O)[C@H]1O	10%[44.1 µM]
O=C(C1CC(=O)N(c2n[nH]c3cccc(F)c23)C1)N1CCN(Cc2ccccc2)CC1 (centres undefined)	-10%
CCN(C)c1ccnc(N2CC[C@@H]3C[C@H](N4CCOCC4)CC[C@@]3(COC)C2)n1	8.9µM*
CCc1cc(=O)n(CC(=O)Nc2ccc(OC)c(OC)c2)c(-c2ccccc2)n1	i
CCCc1nc2sc3c(N4CCCCC4)ncnc3c2c2c1CCCC2	24%
SMILES	Pf Dd2 growth
C=CCN1C[C@@H]2CN(C(=O)C(C)(C)NC(C)=O)C[C@]2(C(=O)O)C1	-8%
Cn1cc(CCC(=O)N[C@@H]2CCOC[C@H]2Oc2ccc(C(=O)O)cc2)cn1	7%
CCc1ccc(C(=O)N2c3ccccc3CC2c2nc(C3CC3)no2)cc1 (centres undefined)	8%[5.79 µM]
Cc1ccc(S(=O)(=O)N2CCC(n3cnnc3-c3ccccc3)CC2)cc1C	i
CCCS(=O)(=O)N1CCCN(S(=O)(=O)c2ccccc2)CCC(=O)NCC1	9%
COCC1CN(C(C)=O)CC12CCN(Cc1cc(OC)cc(OC)c1)CC2 (centres undefined)	-22%
COC1C(=O)N(c2cccc(F)c2)C12CCN(Cc1ccc(F)cc1F)CC2 (centres undefined)	10µM*
CCOC(=O)c1c(NC(=O)COc2ccc(CC)cc2)sc2c1CCCC2	7%
Nc1nc(C(=O)N[C@H]2CCOC[C@H]2C2CCOCC2)cs1	0%
CN1CCN(c2ccc(-c3cn(C)c(=O)n4cc(CNc5ccccc5)nc34)cn2)CC1	-14%[44.1 µM]
Cc1nn(C)c(C)c1CCCN(C)C(=O)c1ccc2c(c1)C(O)CCCCCN2C (centres undefined)	i
CC(C)CC(=O)Nc1cccc(-c2nc3ccccc3[nH]2)c1	22%
CCOC(=O)c1cc(-c2ccc(C)cc2)n(CCC(=O)NCCc2ccc(C)cc2)c1C	i
O=C(NCC1CCN(c2cc(-c3ccccc3)[nH]n2)CC1)c1ccc[nH]1	-25%
O=C(NCc1csc(-c2cnccn2)n1)[C@H]1CCC[C@H](O)C1	-11%
CC(C)c1nc2c(c(-c3ccc(Cl)cc3)n1)CCN(Cc1cccc3ccccc13)CC2	11µM*
CN1CCN(c2cc(=O)c3ccnc(-c4ccc(F)cc4)c3o2)CC1	i
CCN(CC)C(=O)[C@@H]1C[C@@H](n2cc(Cn3c(C)nc4ccccc43)nn2)CN1	-16%
CN(C)c1ccc(-c2nc3ccc(Cl)cn3c2Nc2ccc3c(c2)OCCO3)cc1	i
COCC(=O)NC[C@H]1CCN(C2CCSCC2)C[C@H]1N(C)C	i
COCCN1CCCCCC(O)c2cc(C(=O)N3CCN(c4ccccc4)CC3)ccc21 (centres undefined)	-8%
CCCCN1C(=O)c2[nH]nc(-c3ccccc3O)c2C1c1ccc(C(C)(C)C)cc1 (centres undefined)	2.8µM*
O=C(O)c1cccc(-c2cnc3ccccc3c2)c1	31%[44.1 µM]
O=S(=O)(c1ccccc1Cl)N1CCCC(CO)(Cc2cccc(Cl)c2)C1 (centres undefined)	-21%
COc1ccc(Cn2c(SCc3ccc(C(=O)NC4CCCCC4)cc3)nc3ccncc32)cc1	7.9µM*
SMILES	Pf Dd2 growth
O=C(N[C@@H]1COCC[C@@H]1OCc1ccccc1)c1ccc2ncsc2c1	24%
COc1ccc(-n2nc(C3CCCN(C(=O)c4ccccc4)C3)[nH]c2=O)cc1 (centres undefined)	11µM*
Cc1c(CN2CCCC(CNC(=O)c3cccc4ccccc34)C2)[nH]c2ccccc12 (centres undefined)	11µM*
COCCc1noc([C@@H]2CN(Cc3cccc(OC)n3)C[C@H]2CO)n1	-21%
CCCn1c(C)cnc1CC1CCN(C(=O)NC)C1 (centres undefined)	6%
COc1ccc(N2CC3CCC(C2)N3Cc2ccccc2)cc1	-11%
CCc1ccccc1N(C)C(=O)Cc1c(C(=O)O)c(C)cn1C	-11%
Cn1nc(-c2nncn2Cc2ccccc2)c2c1CCN(C(=O)c1ccncc1)C2	-22%
CS(=O)(=O)N1CCOc2ccc(CCC(=O)O)cc2C1	6%
Fc1ccc(-c2cnc3n2C[C@H](CN(Cc2ccccc2)Cc2ccccc2)OC3)cc1	6.3µM*
CC(=O)Nc1cccc(-c2cc(C(=O)NCc3c(C)cc(C)[nH]c3=O)c3c(c2)N(C(C)C)CCO3)c1	1.8µM*
O=C(N1CCN(c2ccccc2)CC1)C1(CCO)CC12CCOCC2 (centres undefined)	-2%
CC[C@H]1CN(C(=O)c2ccnc(Cl)c2)CC[C@H]1CC(=O)N(C)CC#N	26%[44.1 µM]
COc1cccc(C2=C(C(C)=O)Sc3nnc(C4CCCCC4)n3N2C(C)=O)c1	1.3µM*
CC1CCCCN1Cc1nnc2cc(-c3nc(-c4ccccc4)no3)ccn12 (centres undefined)	-18%
CCc1cc(C(=O)NCc2ccc(F)cc2)no1	8%
O[C@@H]1C[C@@H](c2nc(Cc3ccccc3)no2)N(CCCc2ccccc2)C1	i
